About 83,000 compounds went through this panel and 20% of them were active in at least one assay; those are over-represented in the sample as a whole.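 Single-dose data. Exposure time 48 hours. Values below 10 considered active.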 Values without a mark were called inactive. Calls of active or inactive are those of the source.
Legend:
Experiment in all cases: NCI-60 one-dose screen, 48 h (100 = growth as untreated, 0 = no growth, -100 = all killed)
Conditions in all cases: 10 µM unless noted
BT-549 breast = test system: BT-549 breast
MDA-MB-435 melanoma = test system: MDA-MB-435 melanoma
MCF7 breast = test system: MCF7 breast
HCT-116 colon = test system: HCT-116 colon
HCC-2998 colon = test system: HCC-2998 colon
KM12 colon = test system: KM12 colon
MDA-MB-468 breast = test system: MDA-MB-468 breast
SW-620 colon = test system: SW-620 colon

SMILES | growth (BT-549 breast) | growth (MDA-MB-435 melanoma) | growth (MCF7 breast) | growth (HCT-116 colon) | growth (HCC-2998 colon) | growth (KM12 colon) | growth (MDA-MB-468 breast) | growth (SW-620 colon)
C=C1CCC2C3(C)COC(c4ccc(F)cc4)OC3CCC2(C)C1CC(O)C1=CCOC1=O (stereo not drawn) | -31.9% (active) | 29.6% | 12.3% | -50.2% (active) | 24.3% | 49.7% | 18.8% | –
CC(=O)Oc1ccccc1C(=O)[Se]C(=NC1CCCCC1)NC1CCCCC1 | -91.7% (active) | -77.2% (active) | -82.1% (active) | -69.9% (active) | -92.6% (active) | -67.8% (active) | -77.8% (active) | –
CC1=C(C(=O)c2ccccc2)C(c2cccc3ccccc23)n2c(nc3ccccc32)N1 (stereo not drawn) | 61.1% | 72.6% | 38.1% | 31.7% | 95.5% | 90.6% | -12.7% (active) | –
c1ccc(-c2csc(Nc3cccc(Nc4nc(-c5ccccc5)cs4)c3)n2)cc1 | 31.7% | 44.7% | 15.6% | 40% | 35.5% | 1.06% (active) | 39.2% | 66.2%
N#Cc1c(-c2ccc(Cl)cc2)nc2n[nH]c(-c3ccc(Cl)cc3)c2c1-c1ccc(C(F)(F)F)cc1 | -40% (active) | -29.7% (active) | -4.6% (active) | -63.3% (active) | -38.9% (active) | -11% (active) | -45% (active) | –
Cc1ccc(C(SCCNCc2cc(N(C)C)ccn2)(c2ccccc2)c2ccccc2)cc1 | -51.8% (active) | -75.4% (active) | -80.5% (active) | -80.5% (active) | -93.8% (active) | -40.1% (active) | -69.5% (active) | -79.4% (active)
CCN1CCN(Cc2ccc(C(=O)Nc3cccc(C#Cc4cccc5[nH]nc(N)c45)c3)cc2C(F)(F)F)CC1 | – | -69.1% (active) | -84.9% (active) | -86.8% (active) | -91.5% (active) | -73.2% (active) | -85.5% (active) | -50.5% (active)
Cc1ccc(-c2nc(C#N)c(S(=O)(=O)N3CCN(S(=O)(=O)c4ccccc4)CC3)o2)cc1 | -19% (active) | 30.1% | -30.6% (active) | -81.4% (active) | 56.2% | 77.4% | -49.3% (active) | -86.9% (active)
O=C(O)c1ccc(-c2ccc(/C=N/NC(=O)c3[nH]c4ccc(Br)cc4c3-c3ccccc3)s2)cc1 | 8.87% (active) | 4.27% (active) | 7.47% (active) | 11.1% | -66% (active) | -14.8% (active) | 3.12% (active) | –
O=C(NNc1nc2cc(C(F)(F)F)ccc2n2cccc12)c1cnccn1 | – | -56.1% (active) | -62.4% (active) | -94.6% (active) | -72.2% (active) | -55% (active) | -47.7% (active) | -26.4% (active)
N#Cc1c(-c2ccccc2Cl)cc(-c2c[nH]c3ccccc23)[nH]c1=O | 73.9% | 23.6% | 50.9% | 52.4% | 73.1% | 71% | 20.7% | –
CCC(C)(C)c1ccc(OCCCCN2CCN(c3ccncc3)CC2)cc1 | 27% | 39.2% | -23.1% (active) | 8.09% (active) | -5.55% (active) | 37.4% | -67.2% (active) | 2.87% (active)

Reference: PubChem BioAssay (NCI)
